Source: ChEMBL document CHEMBL5308504, “Tm Shift (DSF) assay results for EUbOPEN Chemogenomics Library” (2023)
Numbered stars: 1 amine (or outer) side, 2 acyl side, 3 side chain; on linkers, the order of the positions; unused ones are H or OH. Bridge positions count the residues as written; N and C are the ends. Square brackets hold non-standard residues; d marks the D form. Peptide text beside a SMILES is read from it. I, II: the chains in the order shown. Hexamethylenediamine = C(CCCN[*:2])CCN[*:1]; Dip = N[C@H](C(=O)O)C(c1ccccc1)c1ccccc1; Chg = N[C@H](C(=O)O)C1CCCCC1; NMeA = CN[C@@H](C)C(=O)O

Tests used:
[1] = target: Bromodomain-containing protein 4 (Homo sapiens) (UniProt O60885); settings: Compound concentration 20.0 uM, Protein concentration 2.0 uM, Result type QC Liability
[2] = target: T1, Transcription intermediary factor 1-alpha (Homo sapiens) (UniProt O15164); settings: Compound concentration 20.0 uM, Protein concentration 2.0 uM, Result type QC Liability
T1 sequence (whole entry): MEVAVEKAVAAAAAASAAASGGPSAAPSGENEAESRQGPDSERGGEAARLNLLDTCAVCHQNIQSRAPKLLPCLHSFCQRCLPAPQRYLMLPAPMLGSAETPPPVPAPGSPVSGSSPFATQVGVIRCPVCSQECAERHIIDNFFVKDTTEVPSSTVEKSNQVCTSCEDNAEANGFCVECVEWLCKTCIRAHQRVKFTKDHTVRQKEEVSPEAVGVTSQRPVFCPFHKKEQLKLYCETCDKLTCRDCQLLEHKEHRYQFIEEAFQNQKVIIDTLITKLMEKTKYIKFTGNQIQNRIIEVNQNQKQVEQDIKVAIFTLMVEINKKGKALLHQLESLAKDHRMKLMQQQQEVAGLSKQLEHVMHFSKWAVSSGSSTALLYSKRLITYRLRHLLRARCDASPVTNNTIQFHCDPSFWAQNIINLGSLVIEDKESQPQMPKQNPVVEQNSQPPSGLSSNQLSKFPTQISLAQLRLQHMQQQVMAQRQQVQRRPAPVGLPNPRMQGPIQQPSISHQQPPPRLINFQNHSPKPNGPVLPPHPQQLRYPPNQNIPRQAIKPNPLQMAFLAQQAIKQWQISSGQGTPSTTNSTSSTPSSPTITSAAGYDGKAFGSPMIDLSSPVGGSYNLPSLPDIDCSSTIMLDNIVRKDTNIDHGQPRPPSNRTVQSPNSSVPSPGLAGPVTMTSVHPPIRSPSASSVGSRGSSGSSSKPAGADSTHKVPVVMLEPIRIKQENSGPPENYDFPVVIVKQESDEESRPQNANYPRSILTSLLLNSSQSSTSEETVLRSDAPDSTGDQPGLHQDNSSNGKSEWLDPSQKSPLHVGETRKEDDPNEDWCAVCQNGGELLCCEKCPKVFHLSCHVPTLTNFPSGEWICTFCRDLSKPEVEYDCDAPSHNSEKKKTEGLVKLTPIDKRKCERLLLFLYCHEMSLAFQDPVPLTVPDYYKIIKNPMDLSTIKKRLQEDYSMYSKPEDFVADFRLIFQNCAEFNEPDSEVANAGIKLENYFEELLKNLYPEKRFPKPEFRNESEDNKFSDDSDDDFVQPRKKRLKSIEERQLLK

CN1CCCN(C(=O)c2cccc(-c3ccc(/C=C4/C(=O)Nc5ccc(Cl)cc54)o3)c2)CC1
ΔTm [1]: -4.14 °C | ΔTm [2]: -5.43 °C

Cc1ccc(-n2nc(C(C)(C)C)cc2NC(=O)Nc2ccccc2F)cc1
ΔTm [1]: -1.72 °C | ΔTm [2]: -1.64 °C

O=C(O)CCCCCC[C@@H]1C(=O)NC(=O)N1CCC(O)C1CCCCC1 (stereo not given in full)
ΔTm [1]: -1.84 °C | ΔTm [2]: -0.56 °C

Cc1ccc(-c2cn3nc(C(=O)NC4(c5ccc(F)cc5)CN(C)C4)c(C(C)C)c3c(=O)[nH]2)cc1C
ΔTm [1]: -24.1 °C | ΔTm [2]: 0.46 °C

Nc1nccc(-c2c(-c3ccc(F)cc3)ncn2C2CCN(Cc3ccon3)CC2)n1
ΔTm [1]: -2.58 °C | ΔTm [2]: -2.27 °C

CCCNc1ccc2ncc(-c3ccncc3)n2n1
ΔTm [1]: -0.06 °C | ΔTm [2]: -2.61 °C

O=S(=O)(Nc1ccc(C(O)(C(F)(F)F)C(F)(F)F)cc1)c1cccs1
ΔTm [1]: -2.9 °C | ΔTm [2]: -0.69 °C

CC1CNCCc2c1nc1ccnn1c2N1CC(C(=O)N2CCC(C)(C)C2)C1 (stereo not given)
ΔTm [1]: -3.66 °C | ΔTm [2]: 0.37 °C

C=CC1C[C@]1(NC(=O)[C@@H]1C[C@@H](Oc2cc(-c3csc(NC(=O)C(C)C)n3)nc3c(Br)c(OC)ccc23)CN1C(=O)[C@@H](NC(=O)OC1CCCC1)C(C)(C)C)C(=O)O (stereo not given in full)
ΔTm [1]: 1.06 °C | ΔTm [2]: 2.85 °C

CC(=O)c1c(C)c2cnc(Nc3ccc(N4CCN(CCOCCOCCOCCNC(=O)COc5cccc6c5C(=O)N(C5CCC(=O)NC5=O)C6=O)CC4)cn3)nc2n(C2CCCC2)c1=O (stereo not given)
ΔTm [1]: -1.51 °C | ΔTm [2]: 0.27 °C

COc1cc(C(N)=O)ccc1Nc1ncc2c(n1)N(CCC(C)C)[C@H](C)C(=O)N2C
ΔTm [1]: 6.98 °C | ΔTm [2]: -0.48 °C

COc1cc(C(=O)NCCOCCOCCOCC(=O)N[C@H](C(=O)N2C[C@H](O)C[C@H]2C(=O)NCc2ccc(-c3scnc3C)cc2)C(C)(C)C)ccc1Nc1ncc(C(F)(F)F)c(Oc2cccc3c2C(=O)CC3)n1
ΔTm [1]: -0.02 °C | ΔTm [2]: 2.06 °C

COCc1c(-c2cc3cc(C)cc(OC)c3s2)c2c(N)ncnn2c1CN[C@@H]1CCNC1=O
ΔTm [1]: 1.53 °C | ΔTm [2]: 0.22 °C

CC(C)(C#Cc1ccc(NC(=O)COc2ccccc2C(=O)c2ccccc2)c(Cl)c1)C(=O)O
ΔTm [1]: 0.63 °C | ΔTm [2]: 0.79 °C

Fc1ccc(-c2nc(-c3c(F)cccc3F)[nH]c2-c2ccncc2)cc1
ΔTm [1]: 0.95 °C | ΔTm [2]: -2.15 °C

CC(C)(C)NC(=O)c1cncn1C1CCN(c2ccc(-c3nnc(C(F)(F)F)o3)cn2)CC1
ΔTm [1]: -0.5 °C | ΔTm [2]: 0.46 °C

CCCCOc1c(C(=O)c2c(F)cc(C)cc2F)c[nH]c2nncc1-2
ΔTm [1]: -0.5 °C | ΔTm [2]: -1.46 °C

CCN1CCN(Cc2ccc(Nc3ncc(F)c(-c4cc(F)c5nc(C)n(C(C)C)c5c4)n3)nc2)CC1
ΔTm [1]: -1.43 °C | ΔTm [2]: -2.28 °C

CCN1CCN(Cc2ccc(C(=O)Nc3ccc(C)c(Oc4ccc5c(c4)CC(=O)N5)c3)cc2C(F)(F)F)CC1
ΔTm [1]: -2.44 °C | ΔTm [2]: -3.11 °C

CN1C(=O)Cc2ccc(-c3ccc(C[C@@H](C#N)NC(=O)[C@H]4N[C@@H]5CC[C@H]4C5)c(F)c3)cc21
ΔTm [1]: 0.1 °C | ΔTm [2]: 0.42 °C

CC(C)N1CCN(Cc2cnc(-c3cc(-c4cccc5[nH]ccc45)cc4[nH]ncc34)o2)CC1
ΔTm [1]: 0 °C | ΔTm [2]: -2.06 °C

Nc1ncnc2c1ccn2[C@@H]1O[C@H]([C@@H](O)c2ccccc2)[C@@H](O)[C@H]1O
ΔTm [1]: -2.22 °C | ΔTm [2]: -3.4 °C

C#Cc1cnc2[nH]cc(-c3cccc4c3CCN4C(=O)[C@@H]3CCCN3C#N)c2c1
ΔTm [1]: -0.57 °C | ΔTm [2]: -0.61 °C

Cc1cc(SCc2sc(-c3ccc(C(F)(F)F)cc3)nc2C)ccc1OCC(=O)O
ΔTm [1]: -3.91 °C | ΔTm [2]: -2.79 °C

CC(=O)c1c(C)c2cnc(Nc3ccc(N4CCN(CCCCNC(=O)COc5cccc6c5C(=O)N(C5CCC(=O)NC5=O)C6=O)CC4)cn3)nc2n(C2CCCC2)c1=O (stereo not given)
ΔTm [1]: -0.38 °C | ΔTm [2]: -3.15 °C

Cc1nn(-c2nc3ccc(Cl)c(Cl)c3[nH]2)c(O)c1C1OC(=O)c2ccccc21 (stereo not given)
ΔTm [1]: -4.43 °C | ΔTm [2]: -1.16 °C

CC1=C(C(=O)OCCO)[C@@H](c2ccc(C#N)cc2)NC(=O)N1c1cccc(C(F)(F)F)c1
ΔTm [1]: 0.01 °C | ΔTm [2]: 0.4 °C

CC(C)(C)c1cnc(CSc2cnc(NC(=O)C3CCN(CC(=O)NCCOCCOCCOCCNc4cccc5c4C(=O)N(C4CCC(=O)NC4=O)C5=O)CC3)s2)o1 (stereo not given)
ΔTm [1]: -1.66 °C | ΔTm [2]: -1.74 °C

C[C@H](NC(=O)c1cnc2n1[C@](C)(Cc1ccc(C#N)cc1)C(=O)N2c1cc(Cl)c(F)c(Cl)c1)C(=O)NC1(c2ccccn2)CC1
ΔTm [1]: 5.21 °C | ΔTm [2]: 0 °C

CN(C)CCCN1c2ccccc2Sc2ccc(Cl)cc21
ΔTm [1]: -1.94 °C | ΔTm [2]: -3.45 °C

N=C(N)NCCC[C@H](NC(=O)CC1(CC(=O)N2CCN(C3c4ccccc4NC(=O)c4ccccc43)CC2)CCCC1)C(=O)NCCn1c(=O)n(-c2ccccc2)n(-c2ccccc2)c1=O (stereo not given in full)
ΔTm [1]: 0.44 °C | ΔTm [2]: -2.38 °C

OC(c1ccc(-c2ccc(CN3CCN(Cc4ccncc4)CC3)cc2)c(F)c1)(C(F)(F)F)C(F)(F)F
ΔTm [1]: -1.34 °C | ΔTm [2]: -2.91 °C

Nc1ncnc2[nH]c(-c3ccccc3)nc12
ΔTm [1]: -1.11 °C | ΔTm [2]: -2.07 °C

CC1(C)Oc2ncnc(N)c2N=C1c1ccc([C@H]2CC[C@H](CC(=O)O)CC2)cc1
ΔTm [1]: -1.69 °C | ΔTm [2]: -0.57 °C

Cc1ccc(NC(=O)c2ccc3c(c2)OCCO3)cc1NC(=O)c1ccc2nc(OCCN3CCCC3)ccc2c1
ΔTm [1]: -12.8 °C | ΔTm [2]: -0.86 °C

CN[C@@H](C)C(=O)N[C@H](C(=O)N1CCC[C@H]1C(=O)N[C@H](C(=O)NCCCCCCNC(=O)[C@@H](NC(=O)[C@@H]1CCCN1C(=O)[C@@H](NC(=O)[C@H](C)NC)C1CCCCC1)C(c1ccccc1)c1ccccc1)C(c1ccccc1)c1ccccc1)C1CCCCC1 (I: H-[NMeA][Chg]P[Dip] / II: H-[NMeA][Chg]P[Dip]; linker I:C-II:C via Hexamethylenediamine)
ΔTm [1]: -4.77 °C | ΔTm [2]: -4.59 °C

COc1cc(F)ccc1-c1ncnc(Nc2cccc(C[S@](C)(=N)=O)c2)n1
ΔTm [1]: 0.48 °C | ΔTm [2]: -1.99 °C

COc1cc(N[C@@H]2CCCC[C@]2(O)C(F)(F)F)ccc1F
ΔTm [1]: -2.92 °C | ΔTm [2]: -2.59 °C

CC(C)NC(=O)[C@H]1CCC[C@H]1Nc1nc(Nc2ccc(CN(C)C)cc2)ncc1Br
ΔTm [1]: -3.19 °C | ΔTm [2]: -4.42 °C

CN1C(=O)c2c(nn(Cc3ccc(-c4cccc(F)n4)cc3)c2Nc2ccccc2)N2C1=N[C@@H]1CCC[C@@H]12
ΔTm [1]: 1.34 °C | ΔTm [2]: 0.8 °C

Oc1c(CN2CCCC2)cc(COCc2ccccc2)c2cccnc12
ΔTm [1]: -2.69 °C | ΔTm [2]: -4.08 °C

Cc1cc(Cn2c(N3CC4(CNC4)C3)nc3cc(Cl)cc(N4CCN(C)CC4)c32)cc(C)c1F
ΔTm [1]: -0.27 °C | ΔTm [2]: 0.27 °C

Cc1cc2ncnn2cc1Nc1ncc2c(n1)n(C1CCOCC1)c(=O)n2C
ΔTm [1]: -1.59 °C | ΔTm [2]: -4.66 °C

CCCCC[C@H](O)/C=C/[C@H]1[C@H](O)CC(=O)[C@@H]1CCCCCCC(=O)O
ΔTm [1]: -1.54 °C | ΔTm [2]: 0.28 °C

CN1C(=O)[C@@H](NC(=O)c2cc(Cc3ccccc3)on2)COc2ccccc21
ΔTm [1]: -1.02 °C | ΔTm [2]: -3.21 °C
